{"source": "PubChem BioAssay (NCI)", "note": "About 83,000 compounds went through this panel and 20% of them were active in at least one assay; those are over-represented in the sample as a whole.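 Plates (96-well) were seeded with cells, treated with compound at one concentration, and incubated for 48 hours before percent growth was determined.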 Values without a mark were called inactive. The source made the active and inactive calls. How the source made its calls: active means growth percent below 10; inactive means the rest.", "data": [{"test_system": "HCC-2998 colon", "test": "NCI-60 one-dose screen, 48 h (100 = growth as untreated, 0 = no growth, -100 = all killed)", "details": "10 µM unless noted", "values": [{"smiles": "NC(N)=NC(N)=NCCCc1ccco1", "growth": "106%"}, {"smiles": "CN1Cn2c(ccc2C(F)(F)F)C(=O)CS1(=O)=O", "growth": "104%"}, {"smiles": "CCCc1cc(C(N)=S)ccn1", "growth": "108%"}, {"smiles": "C#CCn1cnc2cnc(Nc3cccc(NC(=O)CCl)c3)nc21", "growth": "-11.4% [6.25 µM] (active)"}, {"smiles": "CCCn1nc(C(=O)N2CCCCC2)c2c1CCC(N1CCC(c3ccncc3)CC1)C2", "note": "(stereo not given)", "growth": "109%"}, {"smiles": "Cc1c(O)c(O)cc2c3c(oc12)CC(c1ccc2c(c1)OCO2)CC3=O", "note": "(stereo not given)", "growth": "101%"}, {"smiles": "COc1ccc(Nc2nn3c(SCC(=O)c4ccc(C)cc4)nnc3s2)cc1", "growth": "111%"}, {"smiles": "N#Cc1c(-c2cccc(F)c2)cc(-c2cccnc2)[nH]c1=O", "growth": "112%"}, {"smiles": "O=[N+]([O-])c1ccc2[nH]c3nccc(NCc4cccc(Cl)c4)c3c2c1", "growth": "114%"}]}, {"test_system": "HCC-2998 colon", "test": "NCI-60 one-dose screen, 48 h (100 = growth as untreated, 0 = no growth, -100 = all killed)", "details": "100 µM", "values": [{"smiles": "CCN(Cc1ccccc1)c1ccc(/C=C2\\COc3ccccc3C2=O)cc1", "growth": "66.8%"}, {"smiles": "CC(=O)/C=C/c1ccc(OCc2ccc(C(C)(C)C)cc2)cc1", "growth": "86.8%"}, {"smiles": "CC(=O)/C=C/c1ccc(N(CCO)Cc2ccc(C(C)(C)C)cc2)cc1", "growth": "-89.2% (active)"}, {"smiles": "O=C(/C=C/c1cccc(Oc2ccc(Cl)cc2)c1)c1ccccc1", "growth": "-97.8% (active)"}, {"smiles": "COc1ccc(C(=O)/C=C/c2ccc(OCc3cccc(C(F)(F)F)c3)c(OC)c2)cc1OC", "growth": "10.8%"}, {"smiles": "CC(=O)/C=C/c1ccc(OCc2ccc(Cl)cc2)cc1", "growth": "60.4%"}, {"smiles": "COc1ccc(C(=O)/C=C/c2ccc(OCc3ccc(Cl)cc3)cc2)cc1OC", "growth": "44%"}, {"smiles": "CC(=O)/C=C/c1ccc(N(C)Cc2ccc(C(C)(C)C)cc2)cc1", "growth": "-41.2% (active)"}]}, {"test_system": "KM12 colon", "test": "NCI-60 one-dose screen, 48 h (100 = growth as untreated, 0 = no growth, -100 = all killed)", "details": "10 µM", "units": {"growth": "%"}, "values": [{"smiles": "CCN(Cc1ccccc1)c1ccc(/C=C2\\COc3ccccc3C2=O)cc1", "growth": 98.3}, {"smiles": "CC(=O)/C=C/c1ccc(OCc2ccc(C(C)(C)C)cc2)cc1", "growth": 82.9}, {"smiles": "CC(=O)/C=C/c1ccc(N(CCO)Cc2ccc(C(C)(C)C)cc2)cc1", "growth": 81.2}, {"smiles": "O=C(/C=C/c1cccc(Oc2ccc(Cl)cc2)c1)c1ccccc1", "growth": 75.3}, {"smiles": "COc1ccc(C(=O)/C=C/c2ccc(OCc3cccc(C(F)(F)F)c3)c(OC)c2)cc1OC", "growth": 72.5}, {"smiles": "CC(=O)/C=C/c1ccc(OCc2ccc(Cl)cc2)cc1", "growth": 93.9}, {"smiles": "COc1ccc(C(=O)/C=C/c2ccc(OCc3ccc(Cl)cc3)cc2)cc1OC", "growth": 90.7}, {"smiles": "CC(=O)/C=C/c1ccc(N(C)Cc2ccc(C(C)(C)C)cc2)cc1", "growth": 95.5}]}]}
